# Source: ChEMBL document CHEMBL4513146, “CO-ADD screening of Karazin Kharkiv National University (Ukraine) compounds”
# Potency and affinity values are given separately.
# Key:
# Staphylococcus aureus = settings: Concentration 32 ug.mL-1;; ASSAY_TEST Inhibition of Bacterial Growth; detection method Absorption (OD600); MEDIA CAMHB; plate type 384well; NBS; CORNING #3640; time 18 hr
# Escherichia coli = settings: Concentration 32 ug.mL-1;; ASSAY_TEST Inhibition of Bacterial Growth; detection method Absorption (OD600); MEDIA CAMHB; plate type 384well; NBS; CORNING #3640; time 18 hr
SMILES,Inhibition (Staphylococcus aureus) [%],Inhibition (Escherichia coli) [%]
O=c1c2nn(Cc3cccc(F)c3)c(=O)n2ccn1-c1ccccc1,-1.92,-7.67
CCOC(=O)c1ccc(NC(=O)CSc2nc3ccccc3n3c(C(C)C)nnc23)cc1,-3.17,-9.79
COC(=O)c1ccccc1NC(=O)CSc1nc2ccccc2n2c(C(C)C)nnc12,10.06,-3.26
CCCc1nnc2c(=O)n(CC(=O)Nc3ccc4c(c3)OCCO4)c3ccccc3n12,2.35,-7.37
O=c1c2sccc2n2c(=O)n(Cc3cccc(C(F)(F)F)c3)nc2n1Cc1cccs1,22.09,2.86
O=c1c2nnc(SCc3ccc(F)cc3)n2ccn1-c1ccc(Br)cc1,3.87,-5.68
CCOc1ccccc1NC(=O)Cn1nc2c(SC3CCCCC3)nccn2c1=O,3,-8.56
CCOc1ccc(-n2ccn3c(SC(C)C(=O)Nc4cc(OC)cc(OC)c4)nnc3c2=O)cc1 (configuration not stated),1.84,2.97
CCc1nnc2ccc(S(=O)(=O)N(Cc3ccc(OC)c(F)c3)c3ccccc3)cn12,-14.1,-2.03
COc1ccc(NC(=O)CSc2nnc3c(=O)n(-c4ccccc4OC)ccn23)cc1Cl,16.85,-0.75
COc1cccc(CN(c2cccc(F)c2)S(=O)(=O)c2ccc3nnc(C)n3c2)c1,-5.28,-2.32
COc1cccc(Sc2nc3ccccc3n3c(=O)n(CC(=O)Nc4ccc(C)cc4)nc23)c1,4.18,-1.95
Cc1cc2nn(CC(=O)Nc3ccc(F)c(F)c3)c(=O)n2c(Nc2ccc(C)c(F)c2)n1,7.73,-3.04
O=c1c2nn(Cc3ccc(F)cc3)c(=O)n2ccn1-c1ccccc1,14.99,-4.05
Cc1ccc(-c2ccc3nn(CC(=O)Nc4ccc(C#N)cc4)c(=O)n3n2)cc1C,8.65,0.46
COc1ccc(NC(=O)c2ccc3nn(CC(=O)N4CCN(c5ccccc5)CC4)c(=O)n3c2)cc1,2.28,-9.19
Cc1cc(C)cc(NC(=O)Cn2nc3c4cc(-c5ccc(C)c(C)c5)nn4ccn3c2=O)c1,5.77,-4.98
CCOC(=O)c1cccc(NC(=O)Cn2nc3c(Oc4cccc(C)c4C)nccn3c2=O)c1,-16.27,-3.26
CCc1nnc2c(S(=O)(=O)N(Cc3cccc(F)c3)c3ccccc3)cccn12,7.57,-5.76
Cc1ccccc1N1CCN(c2nccn3c(=O)n(CC(=O)NCc4ccc(Cl)cc4)nc23)CC1,13.83,-3.79
Cc1ccc(Cn2nc3c(=O)n(-c4ccc(C)c(C)c4)ccn3c2=O)cc1,14.06,-0.87
CCc1nnc2c(SCC(=O)Nc3c(C)cc(C)cc3C)nc3ccccc3n12,7.54,3.61
COc1ccc(-c2cc3c4nn(CC(=O)Nc5ccccc5Cl)c(=O)n4ccn3n2)cc1,-2.84,-5.57
COc1ccc(C(C)NC(=O)CCc2nnc3ccc(-c4ccc(C)cc4)nn23)cc1OC (configuration not stated),4.62,2.29

SMILES,Inhibition (Staphylococcus aureus) [%],Inhibition (Escherichia coli) [%]
O=S(=O)(c1ccc2nncn2c1)N(Cc1ccccc1)c1ccc(F)c(F)c1,-0.12,-6.68
O=C(Cn1nc2c(Oc3ccccc3)nccn2c1=O)Nc1ccc2c(c1)OCCO2,7.17,2.24
CCOC(=O)c1ccccc1NC(=O)Cn1nc2c(Oc3ccccc3)nccn2c1=O,12.16,1.14
N#Cc1ccc(NC(=O)Cn2nc3c(SC4CCCCC4)nccn3c2=O)cc1,7.35,-8.54
CCc1ccc(N(Cc2cccc(F)c2)S(=O)(=O)c2cccn3c(CC)nnc23)cc1,13.65,-0.18
COc1ccc(-c2cc3c4nn(CC(=O)NCc5ccccc5Cl)c(=O)n4ccn3n2)cc1,8.73,0.93
COc1ccc(-n2ccn3c(=O)n(Cc4cc(C)ccc4C)nc3c2=O)cc1Cl,5.41,-0.01
Cc1ccc(-c2ccc3nn(CC(=O)Nc4ccc(Br)cc4)c(=O)n3n2)cc1C,15.41,-2.09
Cc1ccc(Oc2nccn3c(=O)n(CC(=O)Nc4ccc(C)cc4Cl)nc23)cc1,6.09,0.24
COc1cccc(-n2ccn3c(SCC(=O)NC(C)C)nnc3c2=O)c1,11,-7.26
COc1cccc(-n2ccn3c(SCC(=O)c4c[nH]c5ccc(OC)cc45)nnc3c2=O)c1,11.97,-2.96
O=C(CSc1nnc2c(=O)n(-c3ccc(Br)cc3)ccn12)c1ccc(F)cc1,0.43,-3.19
O=C(Cn1nc2c(Oc3ccccc3)nccn2c1=O)Nc1cc(F)ccc1F,-5.96,-11.57
COCCCNC(=O)CSc1nnc2c(=O)n(Cc3ccccc3)ccn12,7.01,-1.7
COc1cccc(-n2ccn3c(SCC(=O)Nc4ccc5c(c4)OCCO5)nnc3c2=O)c1,11.59,-2.35
CC(=O)c1cccc(NC(=O)CSc2nc3ccccc3n3c(C)nnc23)c1,-0.38,-4.41
O=C(CSc1nnc2c(=O)n(-c3ccc(Br)cc3)ccn12)Nc1cc(F)ccc1F,11.71,-2.54
O=c1c2sccc2n2c(=O)n(Cc3c(F)cccc3Cl)nc2n1CCc1ccccc1,3.01,-6.52
Cc1cccc(Oc2nc3ccccc3n3c(=O)n(CC(=O)NCc4ccco4)nc23)c1C,3.87,-6.2
COc1ccc(NC(=O)Cn2nc3c(Oc4cccc(F)c4)nccn3c2=O)cc1,-3.6,-10.71
CCOc1ccc(-n2ccn3c(SCC(=O)NCc4cccc(OC)c4OC)nnc3c2=O)cc1,12.04,-1.13
O=C(CSc1nnc2c(=O)n(-c3cccc(F)c3)ccn12)Nc1ccc(Br)cc1,17.12,-2.48
COc1ccc(-c2cc3c4nn(CC(=O)Nc5cc(C)ccc5C)c(=O)n4ccn3n2)cc1,3.16,2.02
O=S(=O)(c1ccc2nncn2c1)N(Cc1ccc(F)cc1)c1ccc(F)c(F)c1,-11.56,-13.53

SMILES,Inhibition (Staphylococcus aureus) [%],Inhibition (Escherichia coli) [%]
Cc1cccc(C)c1NC(=O)Cn1nc2c(Sc3ccccc3)nccn2c1=O,-0.19,-13.17
CCOc1ccc(NC(=O)CSc2nnc3c(=O)n(-c4ccc(OCC)cc4)ccn23)cc1,16.17,-1.04
O=C(CSc1nnc2c(=O)n(-c3ccccc3)ccn12)Nc1ccc(Br)cc1F,2.85,-9.92
COc1cc(OC)c(NC(=O)Cn2nc3ccc(-c4ccc(C)c(C)c4)nn3c2=O)cc1Cl,2.47,-7.33
CCc1nnc2c(SCC(=O)Nc3ccc(C)cc3Cl)nc3ccccc3n12,2.52,2.69
CCOc1ccc(-n2ccn3c(SCC(=O)Nc4ccc(C)c(C)c4)nnc3c2=O)cc1,-4.99,-21.19
O=S(=O)(c1ccc2nncn2c1)N(Cc1cc(F)cc(F)c1)c1ccccc1,0.37,-13.22
COc1cccc(-n2ccn3c(SCC(=O)c4cc(C)ccc4C)nnc3c2=O)c1,11.66,-1.7
Cc1c(Cl)cccc1NC(=O)Cn1nc2c(N3CCOCC3)nc3ccccc3n2c1=O,6.58,-0.44
CCCN(C)c1nccn2c(=O)n(CC(=O)Nc3cccc(Cl)c3F)nc12,4.66,0.13
CCOc1ccc(N(Cc2ccccc2)S(=O)(=O)c2ccc3nncn3c2)cc1,-0.89,-1.41
COc1ccc(-c2cc3c4nn(CC(=O)Nc5ccc6c(c5)OCO6)c(=O)n4ccn3n2)cc1,8.96,6.89
COc1ccc(OC)c(NC(=O)Cn2nc3c4cc(-c5ccc(F)cc5)nn4ccn3c2=O)c1,7.29,-2.37
CCc1nnc2c(S(=O)(=O)N(Cc3ccc(OC)c(F)c3)c3ccccc3)cccn12,14.47,1.05
O=C(Cn1nc2ccc(SCc3ccc(Cl)cc3)nn2c1=O)Nc1cccc(F)c1,-14.75,-12.61
COc1ccc(NC(=O)Cn2nc3ccc(SCc4ccc(Cl)cc4)nn3c2=O)cc1,-5.92,-10.26
COc1ccc(NC(=O)Cn2nc3c(Sc4ccccc4)nccn3c2=O)cc1Cl,-4.6,-4.12
COC(=O)c1ccc(NC(=O)Cn2nc3nc(N4CCCCCC4)ccn3c2=O)cc1,7.17,-2.48
Cc1cc(C)cc(NC(=O)Cn2nc3ccc(SCc4ccc(Cl)cc4)nn3c2=O)c1,-7.67,-11.38
Cc1cc2nn(CC(=O)Nc3cc(F)cc(F)c3)c(=O)n2c(Nc2ccc(F)c(C)c2)n1,7.29,-2.56
O=C(CSc1nc2ccccc2n2cnnc12)N1CCN(c2ccc(F)cc2)CC1,13.82,1.79
COc1ccccc1N1CCN(C(=O)Cn2nc3ccc(-c4ccc(C)c(C)c4)nn3c2=O)CC1,13.88,-0.61
CC(C)Cn1c(=O)c2sccc2n2c(=O)n(Cc3ccc(N4CCCC4=O)cc3)nc12,-1.91,-2.57
